This is a sample that favours compounds with a hit; in the whole collection about 9.6% have one here.
HCT116 bCat-KO = beta-catenin-lacking colon tumor cell growth suppression. HCT116 beta-catenin knockout viability, CellTiter-Glo, 60 h; active compounds read low. viability, % at 10 µM. 140,000 compounds, 1.5% hits;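 active = viability at or under a set limit, the compound median less 4 SD, cut at about 6% in these data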;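 note: 0% = Hyamine 1622 control at 20 µM and 100% = untreated cell control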
Lmaj promast = inhibitors of Leishmania major promastigote growth | inhibition, % at 10 µM | 200,000 compounds, 9% hits | AID 1063 | Leishmania major promastigotes, resazurin fluorescence viability; in the data active = inhibition above about 50%;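 note: promastigotes grown with compound for 44 hours at 28 °C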
Autophagy HCS = autophagy modulation, high-content screen | 190,000 compounds, 0.98% hits | MEF GFP-LC3 puncta imaging; test concentration mostly 10 µM | calls only at 10 µM (by protocol);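 active = percentage of spot-positive cells more than 3 SD above its plate mean, without a fluorescence outlier flag or 80% toxicity; inconclusive = no clear call, values can overlap the other calls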;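 note: spot-positive cell cutoff set from DMSO-treated cells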
Insulin prom up = MIN6 insulin promoter up-regulation; MIN6 insulin promoter-GFP reporter, high-content imaging; active compounds read high; AID 1625; 190,000 compounds, 0.3% hits; z-score at 5 µM;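 active = z-score above 3 at 5 µM with at least 500 cells counted in the well; inconclusive = wells under 500 cells, flagged as cytotoxic or low count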
INS promoter inh = TRM-6 insulin promoter activity inhibition; TRM-6 cells (human fetal islet line), insulin promoter-eGFP reporter, imaging; reporter expression induced with tamoxifen; AID 1273; 130,000 compounds, 0.9% hits; inhibition, % at 2 µM;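 active = inhibition above the mean plus 3 SD, with well images judged a real hit on visual review, cut at about 60% in these data, passing the limit was not always enough; inconclusive = inhibition over the cutoff but images rejected on review; inactive = inhibition not above the cutoff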
HCT116 PTEN-null = growth suppressors of cells with PTEN tumor suppressor deletion. 140,000 compounds, 1.2% hits. viability, % at 10 µM. HCT116 PTEN-null viability, CellTiter-Glo, 60 h; active compounds read low;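 active = viability at or below a set limit, 4 SD under the median of all tested compounds, cut at about 3.7% in these data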;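 note: PTEN knockout HCT116 line with beta catenin targeted HCT116 as companion control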
An asterisk follows results filed as active.

How did N=c1sccn1CC(=O)Nc1cc(Cl)ccc1[N+](=O)[O-] do in these assays?
Lmaj promast: 3.8; Autophagy HCS: active; Insulin prom up: 0.2

What do the screens show for `CN(C)c1nc(NC(C)(C)C)nc(NC(C)(C)C)n1`?
Lmaj promast: 59.5*; Autophagy HCS: inactive; Insulin prom up: -1.01; INS promoter inh: 33.3

What do the screens show for `COc1cc(SC)ccc1C(=O)Nc1ccc(C)cc1`?
Lmaj promast: -3.3; Autophagy HCS: inactive; Insulin prom up: -0.41

Results for CC(C)C(C(=O)NCc1ccco1)N(C(=O)CNS(=O)(=O)c1ccccc1)c1ccccc1 (centres undefined) ?
Lmaj promast: 17.2; Autophagy HCS: inactive; Insulin prom up: 0.06

Results for CCC(=O)N1CCN(c2ccc(NC(=O)c3ccccc3)cc2)CC1 ?
Lmaj promast: 1.2; Autophagy HCS: inactive; Insulin prom up: -0.63

What do the screens show for `Fc1ccccc1OCCCN1CCOCC1`?
HCT116 bCat-KO: 93.6; Lmaj promast: 51.4*; Autophagy HCS: inactive; Insulin prom up: 0; HCT116 PTEN-null: 92.2

What do the screens show for `O=S1(=O)NC(=NC2CCCCCC2)c2ccccc21`?
HCT116 bCat-KO: 93.7; Lmaj promast: -5.3; Autophagy HCS: inactive; Insulin prom up: 0.45; INS promoter inh: 43.8; HCT116 PTEN-null: 92.6

What do the screens show for `O=C(CSc1nc2ccccc2[nH]1)c1ccc2c(c1)OCO2`?
HCT116 bCat-KO: 120.3; Lmaj promast: 3.8; Autophagy HCS: inactive; Insulin prom up: 0.1; INS promoter inh: 57.1; HCT116 PTEN-null: 101.9

What do the screens show for `CNC(=S)Nc1cc(Cl)ccc1Oc1ccccc1`?
HCT116 bCat-KO: 89.6; Lmaj promast: 2.1; Autophagy HCS: inactive; Insulin prom up: 0.49; INS promoter inh: 26.7; HCT116 PTEN-null: 92.8

How did COC(=O)C1=C(N)OC2=C(C(=O)CC(C)(C)C2)C1c1ccccc1OCC#N (centres undefined) do in these assays?
Lmaj promast: 3.1; Autophagy HCS: inactive; Insulin prom up: 0.3; INS promoter inh: 20.0

What do the screens show for `COc1ccc(C(=O)C2CCCN(Cc3cccn3-c3ccc(Cl)cn3)C2)c(OC)c1` (centres undefined)?
Lmaj promast: 95.3*; Autophagy HCS: inactive; INS promoter inh: -39.1

What do the screens show for `CC1(C)Cc2c(c(N3CCCC3)nc3sc4c(N5CCN(CCO)CC5)ncnc4c23)CO1`?
HCT116 bCat-KO: 15.2; Lmaj promast: 74.5*; Autophagy HCS: inactive; HCT116 PTEN-null: 15.9

Results for COc1ccc(Cn2nnc3c(=O)[nH]c(C(=O)NCCc4ccc(F)cc4)nc32)cc1OC ?
HCT116 bCat-KO: 101.2; Lmaj promast: 25.8; Autophagy HCS: inactive; Insulin prom up: 1.86; INS promoter inh: 90.0*; HCT116 PTEN-null: 107.9

How did CC(C)n1c(CNC(=O)c2ccccc2)nc2ccccc21 do in these assays?
HCT116 bCat-KO: 96.5; Lmaj promast: -7.1; Autophagy HCS: inactive; Insulin prom up: 0.01; HCT116 PTEN-null: 106.5

What do the screens show for `CC1CC(C)CN(CCCn2c(=S)[nH]c3ccccc3c2=O)C1` (centres undefined)?
HCT116 bCat-KO: 95.2; Lmaj promast: 89.5*; Autophagy HCS: inactive; Insulin prom up: 0.51; INS promoter inh: 16.1; HCT116 PTEN-null: 104.6

What do the screens show for `Cc1onc(-c2ccccc2)c1C(=O)N/N=C/c1cc2c(cc1Cl)OCO2`?
HCT116 bCat-KO: 95.8; Lmaj promast: 100.4*; Autophagy HCS: inactive; Insulin prom up: 0.01; HCT116 PTEN-null: 95.3

What do the screens show for `CCn1c(=NC(=O)c2cccc(N3C(=O)CCC3=O)c2)sc2c(OC)ccc(OC)c21`?
Lmaj promast: -10.9; Autophagy HCS: inactive; Insulin prom up: -0.47

Results for COCCCNC(=O)CCCn1c(=O)c2ccccc2n(CC(=O)Nc2c(C)cc(C)cc2C)c1=O ?
HCT116 bCat-KO: 83.7; Lmaj promast: 10.0; Autophagy HCS: inactive; Insulin prom up: 0.55; INS promoter inh: -106.2; HCT116 PTEN-null: 91.9

What do the screens show for `Cc1ccc2c(c1)-c1nc3ccccc3cc1C2=NC1CCCCC1`?
HCT116 bCat-KO: 8.3; Lmaj promast: 3.1; Autophagy HCS: inactive; HCT116 PTEN-null: 2.8*

Results for COCCCNC(=S)N1CCN(C(=O)C(=O)Nc2ccc(C(=O)OC)cc2)CC1 ?
HCT116 bCat-KO: 93.1; Lmaj promast: 30.0; Autophagy HCS: inactive; Insulin prom up: 0.04; INS promoter inh: 0.0; HCT116 PTEN-null: 93.4

Results for Cc1ccc2cc3c(N)c(C(=O)N4CC(=O)Nc5ccccc54)sc3nc2c1 ?
HCT116 bCat-KO: 20.1; Lmaj promast: -0.1; Autophagy HCS: active; INS promoter inh: 7.3; HCT116 PTEN-null: 15.4

What do the screens show for `Cc1ccc(S(=O)(=O)N2CN(Cc3ccco3)c3nc4ccccc4nc32)cc1`?
HCT116 bCat-KO: 84.6; Lmaj promast: 58.3*; Autophagy HCS: inactive; Insulin prom up: -0.68; INS promoter inh: 39.0; HCT116 PTEN-null: 76.7

What do the screens show for `CCCCNC(=S)Nc1ccc([N+](=O)[O-])cc1`?
HCT116 bCat-KO: 41.2; Lmaj promast: 49.2; Autophagy HCS: inactive; Insulin prom up: -0.46; INS promoter inh: 10.3; HCT116 PTEN-null: 23.8

Results for COc1ccc2[nH]cc(CCn3ccc(O)c(C/C=C/c4ccccc4)c3=O)c2c1 ?
Lmaj promast: 100.0*; Autophagy HCS: inactive; Insulin prom up: -0.55

How did O=C(c1cc(C(=O)N2CCOCC2)c2nc3ccccc3n2c1)c1ccccc1O do in these assays?
Insulin prom up: 0.14

Results for COC(=O)c1cc(NC(=O)c2ccc(Cn3cc(Cl)cn3)o2)cc(C(=O)OC)c1 ?
HCT116 bCat-KO: 71.3; Lmaj promast: 5.2; Autophagy HCS: inactive; Insulin prom up: -0.28; INS promoter inh: 93.3*; HCT116 PTEN-null: 84.7

Results for CCCCn1c(N)c(S(=O)(=O)c2ccc(C)cc2)c2nc3ccccc3nc21 ?
HCT116 bCat-KO: 49.4; Lmaj promast: 56.3*; Autophagy HCS: inactive; Insulin prom up: -0.27; INS promoter inh: -7.1; HCT116 PTEN-null: 29.0

Results for c1ccc(-c2nc(N3CCCCC3)nc3ccccc23)cc1 ?
HCT116 bCat-KO: 74.8; Lmaj promast: 3.4; Autophagy HCS: inactive; INS promoter inh: 6.2; HCT116 PTEN-null: 77.0

What do the screens show for `COc1cc(CN2CCC(CO)(Cc3cccc(C(F)(F)F)c3)CC2)ccc1F`?
Insulin prom up: 0

How did O=C1/C(=C\c2cccnc2)SC(=S)N1C1CCS(=O)(=O)C1 (centres undefined) do in these assays?
HCT116 bCat-KO: 81.2; Lmaj promast: 72.9*; Autophagy HCS: inactive; INS promoter inh: -121.4; HCT116 PTEN-null: 83.5

How did CCN(CC)S(=O)(=O)c1ccc2c(c1)nc(CCC(=O)Nc1ccccc1Cc1ccccc1)n2CC do in these assays?
HCT116 bCat-KO: 82.4; Lmaj promast: 86.4*; Autophagy HCS: inactive; Insulin prom up: 0.64; INS promoter inh: -24.3; HCT116 PTEN-null: 79.3

Source: PubChem
